An excerpt weighted towards active compounds, which were near 11% of everything screened.
USP17 block: inhibitors of human USP17 deubiquitinase; purified USP17, Ub-rhodamine cleavage fluorescence, 3 h; 6.5% of 47,000 active; inhibition, % at 50 µM; Ubiquitin carboxyl-terminal hydrolase 17-like protein 5 (Homo sapiens), A8MUK1
USP30 block: inhibitors of human USP30 deubiquitinase; Ubiquitin carboxyl-terminal hydrolase 30 (Homo sapiens), Q70CQ3; purified USP30, Ub-rhodamine cleavage fluorescence; inhibition, % at 25 µM; 5.3% of 47,000 active
USP28 inh: inhibitors of human USP28 deubiquitinase; Ubiquitin carboxyl-terminal hydrolase 28 (Homo sapiens), Q96RU2; purified USP28, Ub-rhodamine cleavage fluorescence, 30 min; inhibition, % at 25 µM; 3% of 47,000 active; AID 1645857, 2021
Of the large screens only hits and unclear results are named; the others gave an inactive call. Rule as the data show it: active = inhibition above about 30%; inactive = the rest.

COc1ccccc1CN1CCC([C@@H]2C[C@H](C(F)(F)F)n3ncnc3N2)CC1	USP30 block 31
O=C(CCc1ccc(S(=O)(=O)N2CCOCC2)cc1)Nc1ccc2c(c1)OCO2	none
COc1cccc(NC2=NS(=O)(=O)c3ccccc32)c1	USP17 block 40.8, USP30 block 41.3
Cn1c(=O)n(CC(=O)NCc2cccc(F)c2)c2cccnc21	none (no result: USP30 block, USP28 inh)
CN(Cc1ccsc1)c1ccc(S(=O)(=O)Nc2ccccn2)cn1	none
O=C(O)C1C(C(=O)Nc2ccccc2)C2(c3ccccc3)C(=O)C1(c1ccccc1)C(c1ccccc1)=C2c1ccccc1 (centres undefined)	USP17 block 93.6, USP30 block 82.1, USP28 inh 85.9
O=C(Nc1cccc(Br)c1)c1cccc(N2CCCCS2(=O)=O)c1	none
COc1ccc(OC)c(C2CCCN2Cc2nc(N)nc(Nc3ccc(C)cc3)n2)c1 (centres undefined)	none
Cc1ccccc1OCc1nc2c3cnn(C)c3ncn2n1	USP30 block 35
COc1ccc2c(c1)N(Cc1ccccc1)C(=O)C21CCN(C(=O)N(C)C)CC1	none
Cc1cccc(NC(=O)COc2cccc3ccc(N4CCC(C(N)=O)CC4)nc23)c1	USP17 block 33
Cc1nn(-c2ccccc2)c(C)c1C(=O)OCC(=O)Nc1cccc2ccccc12	none
Nc1ncc(-c2ccc(F)cc2)c(C2CCCN2C(=O)c2ccn[nH]2)n1 (centres undefined)	none
Cc1ccc(NC(=O)c2cn(-c3ccc(S(=O)(=O)N4CCCC4)cn3)cn2)cc1	none
COc1ccccc1CNC(=O)[C@@H]1Cc2ccccc2CN1	none (no result: USP30 block, USP28 inh)
NC(=O)c1ccc(-c2cccc(C3CN(C(=O)c4ccn[nH]4)CCO3)n2)cc1 (centres undefined)	none
CCc1ccc(NC(=O)CSc2nnc(CNC(=O)c3ccco3)n2C)cc1	none
O=C(Nc1ccccc1)c1ccc(N2CCCCS2(=O)=O)cc1Cl	none
c1ccc(Cn2ncc3c(SCc4nc5ccccc5[nH]4)ncnc32)cc1	USP30 block 47
CN(C)S(=O)(=O)c1cccc(C(=O)Nc2cccc(-c3nnc4n3CCCCC4)c2)c1	none
Cc1ccccc1NC(=O)c1ccc(N2CCCCC2)nn1	USP17 block 46.7, USP30 block 69.6
O=C(/C=C/c1ccccc1)Nc1cc(S(=O)(=O)Nc2cccc(Cl)c2)ccc1Cl	none
Cc1cc(=O)n(CC(=O)NCc2ccco2)c(N2CCCCC2)n1	none
Cc1c(CC(=O)NCC(=O)O)c(=O)oc2cc3c(cc12)CCC(C)(C)O3	none
Cc1c(CCC(=O)N2CC[C@@]3(O)CCCC[C@H]3C2)c(=O)oc2cc(OCc3ccc(F)cc3F)ccc12	USP30 block 34.8 (no result: USP17 block)
N#Cc1cccc(NC(=O)c2ccc3c(=O)n4c(nc3c2)CCCCC4)c1	USP17 block 36
COc1ccc(-c2nnc(SCC(=O)Nc3ccc(C)cc3)n2C2CCCCC2)cc1OC	USP17 block 33.8, USP30 block 48.3
CCOc1ccc(C(=O)N2CCC(c3nc4c(nnn4Cc4ccccc4Cl)c(=O)[nH]3)CC2)cc1	none
O=C(C1CCCCC1)N1CCCC(c2nn(CCOc3ccccc3)c3nccnc23)C1 (centres undefined)	USP17 block 30.6, USP30 block 33.4
COc1ccc(C(N)=O)c(OCc2noc(-c3ccccc3Cl)n2)c1	none
Cc1nc(Nc2ncccn2)cc(C2CCCN2)n1 (centres undefined)	USP28 inh 30
COC(=O)Nc1cccn(Cc2c(Cl)cccc2Cl)c1=O	USP17 block 87.7, USP30 block 51.9, USP28 inh 88.3
Cn1nc(C2CCN(C(=O)COc3ccccc3F)CC2)c2nccnc21	none
N#Cc1ccccc1OCC(=O)N1CCC(c2nc3ccccc3o2)CC1	USP17 block 32
O=C(O)CCCCCN1C(=O)CC(c2ccc(Cl)cc2)CC1=O	USP17 block 76.4, USP28 inh 31.8
Cn1nccc1-c1cnc(CC2CCN(C(=O)C(C)(C)C)CC2)cn1	none
CC1CCN(c2nc(F)c3c(c2F)S(=O)(=O)CCN3CC2CCCO2)CC1 (centres undefined)	none
Cc1cc(C)nc(N2CCC(S(=O)(=O)c3ccc(-c4ccco4)cc3)CC2)n1	none
O=S(=O)(CCN1CCN(c2ccccc2)CC1)c1ccc(F)cc1	none
COc1ccc(NS(=O)(=O)c2ccc(N3CCCC3)c(NC(=O)/C=C/c3ccccc3)c2)cc1	USP17 block 36.1
Cc1ccc(-c2nsc(NC(=O)COc3ccccc3C)n2)cc1	none
O=C(CC1C=CCC1)N1C[C@H](OCc2ccncc2)[C@H]2OCCC[C@H]21 (some centres undefined)	none
CS(=O)(=O)c1ccc(NCCCn2ccnc2)c(F)c1	none
O=C(c1csc(S(=O)(=O)NC2CC2)c1)N1CCCCCC1	none
O=C(NCc1ccccc1)c1cc(S(=O)(=O)N2CCCCC2)ccc1N1CCOCC1	none
Cc1cc(C)cc(NS(=O)(=O)c2cc(C(=O)NCc3cccnc3)ccc2C)c1	none
Cc1ccc(CNC(=O)COC(=O)c2cc(-c3ccccc3Cl)nc3ccccc23)cc1	none
Cc1nn(-c2ccc(F)cc2)cc1-c1noc(C(=O)NCc2ccco2)n1	none
COc1ccc(CNC(=O)CCC2=NS(=O)(=O)c3ccc(C)cc3N2)cc1	none
O=C(C1CCCC1)N1CCC(c2nc3c(nnn3Cc3c(F)cccc3Cl)c(=O)[nH]2)CC1	none
O=C(CCc1ccc(S(=O)(=O)N2CCOCC2)cc1)Nc1ccc2c(c1)OCCO2	USP28 inh 61.3
c1ccc(Cc2nn3c(-c4cccnc4)nnc3c3ccccc23)cc1	USP17 block 61.9
O=C(CSc1ccc(N2CCC(C(=O)NC3CC3)CC2)nn1)Nc1cccc(Cl)c1	USP17 block 38
CN1CCC(C(=O)N2CCC[C@@H]3[C@H]2C/C=C/Cc2ccccc2OCC(=O)N3C)CC1	none
CCOc1ccc(NC(=O)c2nc3c(=O)[nH]c4cc(C)ccc4n3n2)cc1	USP17 block 53.5
O=C(CCSc1ccccc1)Nc1ccc(-c2nc3ccccc3o2)cc1	none
Cn1c(=O)c2c(ncn2CCC(=O)Nc2cccc(F)c2)n(C)c1=O	none
Cc1ccccc1Cn1c(C(=O)O)c(CNC2CCCCCC2)c2ccccc21	none
Cc1nn(C)c(NC(=O)Nc2ccccc2F)c1C1=CCCCC1	USP30 block 34
Cc1ccccc1NC(=O)C1CCCN(C(=O)c2cc(-c3ccncc3)n[nH]2)C1 (centres undefined)	none
CC(=O)Nc1cccc(C(=O)Nc2ccc(Cn3cncn3)cc2)c1	none
O=C(Nc1cccc(Cl)c1)c1[nH]nc2c1COc1ccccc1-2	none
NC(=O)C1CCN(C(=O)C2CCCN2S(=O)(=O)c2ccc(Cl)cc2)CC1 (centres undefined)	none
Cc1ccc(NCc2cc3c(C(C)(C)C)nn(-c4ccc(Cl)cc4)c3[nH]c2=O)cc1	USP17 block 62
CN(C)c1ccc(C2CC2C(=O)c2ccc(Cl)cc2)cc1 (centres undefined)	none
O=C(CC1CCCC1)N1CCCC(c2nn(CCOc3ccccc3)c3nccnc23)C1 (centres undefined)	none
COc1ccc(NC(=O)CSc2nccn2C2CCCCC2)cc1	none
COc1cc2ccccc2cc1C(=O)Nc1cccc(C)c1C	USP17 block 57 (no result: USP30 block, USP28 inh)
O=C(CCC(=O)N1CCC(C(=O)N2CCOCC2)CC1)Nc1ccc(Oc2ccccc2)cc1	none (no result: USP17 block)
Cc1nn(C)c(C)c1NC(=O)CN1CC2(CCOCC2)Oc2ccccc2C1=O	none
O=S1(=O)CCN(CC2CCCO2)c2c(F)nc(N3CCOCC3)c(F)c21 (centres undefined)	none
CCc1nc(SCc2ccccc2Cl)c2oc3ccccc3c2n1	none

Screening data deposited in PubChem by Buhrlage Lab, Dana-Farber Cancer Institute and Novartis Institutes for BioMedical Research (Cambridge, Mass).
